Experiment [1] relates to XIP peptide (Xip251-270) binding. Nature of the experiment: XIP fragment 251-270 binding compounds – biochemical, small-molecule microarray, fluorescence 635/667 nm, 0.1 µg/mL protein, primary screen (AID 1182). As to conditions: fluorescent protein binding, 635 nm, higher = more signal, called active from +8 up or from −8 down.
The next experiment concerns XIP peptide (Xip251-270). Nature of the experiment: compounds binding XIP fragment 251-270 – biochemical, small-molecule microarray, fluorescence 635/667 nm, 0.5 µg/mL protein, primary screen (AID 1183). As to conditions: fluorescence 635 nm, higher = more signal.
Experiment [2] in a line: blood-stage malaria parasite viability loss – strain 3D7, DAPI fluorescence, 100 nL, primary screen (AID 1184).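 Also: parasites grown inside human red blood cells in medium with human serum.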 Conditions: P. falciparum 3D7 growth, 3 d, higher = more signal.
The target of experiment [3] is Homeobox protein Hox-A13 (Mus musculus) (UniProt Q62424). The experiment can be described thus: disruptors of Hoxa13 oligonucleotide interaction – biochemical, fluorescence polarization, labeled oligonucleotide, primary screen (AID 1185). Conditions: Hoxa13:DNA binding, 15 min, higher = more signal, called active from +8 up or from −8 down. On the technique in general: Fluorescence polarisation rises when a labelled molecule tumbles more slowly, as on binding a larger partner.

Experiment [4] is described as follows: blockers of DNA damage checkpoint Chk1 activation – imaging, HeLa, hydroxyurea, phospho-Chk1 antibody, percent positive cells, primary screen (AID 1186). As to conditions: hydroxyurea-induced phospho-Chk1 immunofluorescence imaging, higher = more signal.
Experiment [5] in a line: blockers of DNA damage checkpoint Chk1 activation – imaging, HeLa, hydroxyurea, phospho-Chk1 nuclear intensity, primary screen (AID 1187). Conditions: hydroxyurea-induced phospho-Chk1 immunofluorescence imaging, higher = more signal.

Active and inactive are the calls of the source. Unless noted, no rule for the calls is given here.

Sequence of Homeobox protein Hox-A13 (Mus musculus) (Q62424 whole entry, looked up): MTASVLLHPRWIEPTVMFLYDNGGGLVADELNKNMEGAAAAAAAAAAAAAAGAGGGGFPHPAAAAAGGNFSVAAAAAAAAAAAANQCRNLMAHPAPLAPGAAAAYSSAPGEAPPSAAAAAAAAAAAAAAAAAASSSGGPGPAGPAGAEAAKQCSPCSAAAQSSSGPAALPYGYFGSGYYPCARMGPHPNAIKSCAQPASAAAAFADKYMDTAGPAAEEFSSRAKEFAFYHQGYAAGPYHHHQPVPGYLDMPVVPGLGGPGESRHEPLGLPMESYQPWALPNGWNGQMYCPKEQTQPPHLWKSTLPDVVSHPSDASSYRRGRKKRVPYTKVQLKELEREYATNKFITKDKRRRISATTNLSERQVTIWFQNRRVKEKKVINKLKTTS

Turning to `COC(=O)[C@@]1(Cc2ccccc2)[C@H]2c3cc(C(=O)N(C)C)n(Cc4cc(C)n(C)n4)c3C[C@H]2CN1C(=O)c1ccccc1`, the composite z-score in experiment [1] is -0.0185 (inactive); in the experiment on XIP peptide (Xip251-270), 0.635. For the same compound, the z-score in experiment [2] was -1.19; in experiment [3], -5.13 (inactive); in experiment [4], 0.489 (inactive); in experiment [5] it was 0.42 (inactive).
As for `O=C1C2C=CC(C(O)c3cccs3)N(Nc3ccccc3F)C2C(=O)N1c1ccccc1` (stereo unspecified), the composite z-score was -0.238 (inactive) in experiment [1] and 0.111 in the experiment on XIP peptide (Xip251-270). For the same compound, the z-score is 0.669 in experiment [2], -4.17 (inactive) in experiment [3], -0.143 (inactive) in experiment [4] and -0.299 (inactive) in experiment [5].
In the case of `C=CC[C@@]1(C(=O)NCC(O)CO)N=C(c2ccc(OCCCO)cc2)O[C@@H]1c1ccccc1N=[N+]=[N-]` (stereo partly specified), the values for the composite z-score (in experiment [1]; with XIP peptide (Xip251-270)) were 1.06 (inactive) and 0.885, respectively. Also, the z-score in experiment [2] was -1.84; in experiment [3] it was -3.62 (inactive); in experiment [4], -0.0138 (inactive); in experiment [5] it was 0.107 (inactive).
As for `Cc1cc(C)c(C(O)C2C=CC3C(=O)N(c4ccccc4)C(=O)C3N2Nc2ccc(C#N)cc2)c(C)c1` (stereo unspecified), the composite z-score was 1.69 (inactive) in experiment [1] and 0.432 with XIP peptide (Xip251-270). Moreover, the z-score was -0.558 in experiment [2], 0.783 (inactive) in experiment [3], 0.0661 (inactive) in experiment [4] and 0.0947 (inactive) in experiment [5].
As for `COCCOC(=O)N1C(=O)[C@@]2(c3cc(C#CCNC(N)=O)ccc31)[C@H](c1ccc(O)cc1)N1[C@H](c3ccccc3)[C@H](c3ccccc3)OC(=O)[C@H]1[C@@H]2C(=O)Nc1nc2ccccc2s1`, the composite z-score in experiment [1] was -0.236 (inactive); in the experiment with XIP peptide (Xip251-270) it was -0.132. In addition, the z-score in experiment [2] is 0.0446; in experiment [3], -0.523 (inactive); in experiment [4], -0.373 (inactive); in experiment [5], -0.669 (inactive).
For `COc1ccc(C#Cc2ccc3c(c2)[C@]2(C(=O)N3)[C@H](c3ccc(O)cc3)N3[C@H](c4ccccc4)[C@H](c4ccccc4)OC(=O)[C@H]3[C@@H]2C(=O)N2CCCCCCC2)cc1`, the composite z-score in experiment [1] was 0.59 (inactive); in the experiment with XIP peptide (Xip251-270), 0.644. Further, the z-score in experiment [2] is -2.08; in experiment [3], 3.13 (inactive); in experiment [4] it was -0.184 (inactive); in experiment [5] it was -0.0916 (inactive).
With `O=C1[C@]2(CO)C=C(Br)[C@@H](C[C@@H]2c2ccccc2)[C@@]12CO2`, the composite z-score was -0.0567 (inactive) in experiment [1] and 0.0525 in the experiment on XIP peptide (Xip251-270). The z-score was 0.808 in experiment [2], -2.52 (inactive) in experiment [3], -0.0932 (inactive) in experiment [4] and -0.0264 (inactive) in experiment [5].
For `COCC1=C2[C@@H](CCc3ccccc3)OB(O)C[C@@H]2[C@@H]2C(=O)N(Cc3ccccc3)C(=O)[C@@H]2C1`, the composite z-score in experiment [1] is -0.653 (inactive); with XIP peptide (Xip251-270), -0.538. The z-score in experiment [2] was 1.22; in experiment [3], -7.4 (inactive); in experiment [4], 0.141 (inactive); in experiment [5] it was 0.381 (inactive).
In the case of `COCCOC(=O)N1C(=O)[C@@]2(c3cc(C#CCCO)ccc31)[C@H](c1ccc(O)cc1)N1[C@H](c3ccccc3)[C@H](c3ccccc3)OC(=O)[C@H]1[C@@H]2C(N)=O`, the composite z-score is 0.599 (inactive) in experiment [1] and 0.77 in the experiment with XIP peptide (Xip251-270). Further, the z-score in experiment [2] is -0.662; in experiment [3] it was -5.33 (inactive); in experiment [4], -0.296 (inactive); in experiment [5] it was -0.841 (inactive).
As to `CCOC(=O)C[C@H]1[C@H](OC(=O)c2ccc(-c3ccccc3)cc2)[C@@H](NC(=O)c2ccc3ccccc3c2)c2cc(OCCCO)ccc2N1C(=O)Cc1ccc(OC)cc1`, the composite z-score was -0.341 (inactive) in experiment [1] and -0.0332 with XIP peptide (Xip251-270). For the same compound, the z-score in experiment [2] is -0.884; in experiment [3], -1.89 (inactive); in experiment [4] it was -0.192 (inactive); in experiment [5], 0.0873 (inactive).
With `C=C[C@@H](COC(C)=O)N(Cc1ccc([N+](=O)[O-])cc1)S(=O)(=O)c1ccc(Br)cc1`, the figures for the composite z-score (in experiment [1]; in the experiment with XIP peptide (Xip251-270)) were 0.13 (inactive) and 0.656, respectively. Also, the z-score is 0.242 in experiment [2], -3.25 (inactive) in experiment [3], -0.617 (inactive) in experiment [4] and -0.411 (inactive) in experiment [5].
Regarding `COc1ccc([Si](C)(C)[C@H]2[C@H](CCn3cc([C@H](O)c4ccccc4)nn3)O[C@@]3(C(=O)N(Cc4cccc(N5CCC5=O)c4)c4ccccc43)[C@@H]2C)cc1`, the composite z-score is 0.275 (inactive) in experiment [1] and 0.444 with XIP peptide (Xip251-270). The z-score was -1.98 in experiment [2], -2.56 (inactive) in experiment [3], -1.17 (inactive) in experiment [4] and -0.364 (inactive) in experiment [5].
For `CCN(CC)c1ccc(N2CC=CC34O[C@@H]5C=CCCOC(=O)C5[C@H]3C(=O)N(CCCCCO)[C@@H]4C2=O)cc1` (stereo partly specified), the composite z-score is 0.235 (inactive) in experiment [1] and -0.782 with XIP peptide (Xip251-270). Moreover, the z-score was 0.315 in experiment [2], -5.22 (inactive) in experiment [3], 0.234 (inactive) in experiment [4] and 0.711 (inactive) in experiment [5].
For the compound `COc1ccc(CCNC(=O)[C@@H]2c3ccccc3C(=O)N(Cc3ccc(OC(F)(F)F)cc3)[C@H]2c2ccc(CO)cc2)cc1`, the composite z-score in experiment [1] was 0.987 (inactive); in the experiment with XIP peptide (Xip251-270) it was 0.486. Further, the z-score in experiment [2] was -0.756; in experiment [3], -4.53 (inactive); in experiment [4], -0.232 (inactive); in experiment [5], -0.312 (inactive).
With `CC(=O)NCCCC[C@@H]1NC(=O)[C@@H]2C[C@H](C(=O)NCCCCCCNC(=O)CS)[C@H](c3ccc(O)cc3)N2C1=O`, the composite z-score in experiment [1] is 0.757 (inactive); with XIP peptide (Xip251-270), 0.596. Moreover, the z-score in experiment [2] was 0.648; in experiment [3], -5.16 (inactive); in experiment [4], 0.34 (inactive); in experiment [5], 0.0918 (inactive).
For the compound `COc1ccc([Si](C)(C)[C@H]2[C@H](CCn3cc(CCO)nn3)O[C@@]3(C(=O)N(Cc4ccc(N5CCOC5=O)cc4)c4ccccc43)[C@@H]2C)cc1`, the composite z-score in experiment [1] is 0.523 (inactive); in the experiment with XIP peptide (Xip251-270) it was 0.866. Besides, the z-score is -2.38 in experiment [2], -4.22 (inactive) in experiment [3], -1.11 (inactive) in experiment [4] and -0.744 (inactive) in experiment [5].
As for `CCC(CC)C(O)C1C=CC2C(=O)N(c3ccccc3)C(=O)C2N1Nc1ccc(C#N)cc1` (stereo unspecified), the composite z-score in experiment [1] is 0.132 (inactive); in the experiment with XIP peptide (Xip251-270), 0.799. Also, the z-score was 0.324 in experiment [2], -1.39 (inactive) in experiment [3], 0.288 (inactive) in experiment [4] and 0.192 (inactive) in experiment [5].
As to `C[C@]1(C(=O)NCc2ccccc2)c2ccccc2C(=O)N(Cc2cc(F)cc(C(F)(F)F)c2)[C@H]1c1ccc(CO)cc1`, the composite z-score in experiment [1] is 0.753 (inactive); in the experiment with XIP peptide (Xip251-270), 0.518. In addition, the z-score in experiment [2] is -0.327; in experiment [3], -3.43 (inactive); in experiment [4], -0.603 (inactive); in experiment [5] it was -0.552 (inactive).
`COC(=O)[C@@]1(Cc2ccc(OC)cc2)[C@H]2c3cc(C(=O)N(C)C)n(Cc4c(OC)[nH]cc(C)c4=O)c3C[C@H]2CN1C(=O)c1ccccc1`: the composite z-score in experiment [1] is -0.378 (inactive); in the experiment on XIP peptide (Xip251-270), 0.523. In addition, the z-score in experiment [2] is -1.44; in experiment [3], -5.46 (inactive); in experiment [4], 0.324 (inactive); in experiment [5], -0.208 (inactive).
In the case of `CC(c1ccccc1)C(O)C1C=CC2C(=O)NC(=O)C2N1Nc1ccccn1` (stereo unspecified), the figures for the composite z-score (in experiment [1]; in the experiment on XIP peptide (Xip251-270)) were 0.197 (inactive) and 0.676, respectively. Further, the z-score in experiment [2] was 0.196; in experiment [3], -1.82 (inactive); in experiment [4] it was 0.651 (inactive); in experiment [5], 0.136 (inactive).
`NC(=O)NCC#Cc1ccc2c(c1)[C@]1(C(=O)N2)[C@H](C(=O)N2CCCCCCC2)[C@H]2C(=O)O[C@H](c3ccccc3)[C@H](c3ccccc3)N2[C@@H]1c1ccc(OCCO)cc1`: the values for the composite z-score (in experiment [1]; with XIP peptide (Xip251-270)) were 0.98 (inactive) and 0.246, respectively. Besides, the z-score in experiment [2] was -0.922; in experiment [3] it was -15.8 (active); in experiment [4] it was 0.109 (inactive); in experiment [5], 0.309 (inactive).

Values taken from PubChem BioAssay.
